# Experimental data reported in the supplement of paper PMC3334620.
# Over roughly 33,000 sequences, “E-score (-0.5 to 0.5)” has its median near -0.011; the highest 2% begin near 0.28. This excerpt belongs to a sample that is enriched for the highest values.
# Target: T1, Gcr1 (UniProt P07261)
# T1 sequence: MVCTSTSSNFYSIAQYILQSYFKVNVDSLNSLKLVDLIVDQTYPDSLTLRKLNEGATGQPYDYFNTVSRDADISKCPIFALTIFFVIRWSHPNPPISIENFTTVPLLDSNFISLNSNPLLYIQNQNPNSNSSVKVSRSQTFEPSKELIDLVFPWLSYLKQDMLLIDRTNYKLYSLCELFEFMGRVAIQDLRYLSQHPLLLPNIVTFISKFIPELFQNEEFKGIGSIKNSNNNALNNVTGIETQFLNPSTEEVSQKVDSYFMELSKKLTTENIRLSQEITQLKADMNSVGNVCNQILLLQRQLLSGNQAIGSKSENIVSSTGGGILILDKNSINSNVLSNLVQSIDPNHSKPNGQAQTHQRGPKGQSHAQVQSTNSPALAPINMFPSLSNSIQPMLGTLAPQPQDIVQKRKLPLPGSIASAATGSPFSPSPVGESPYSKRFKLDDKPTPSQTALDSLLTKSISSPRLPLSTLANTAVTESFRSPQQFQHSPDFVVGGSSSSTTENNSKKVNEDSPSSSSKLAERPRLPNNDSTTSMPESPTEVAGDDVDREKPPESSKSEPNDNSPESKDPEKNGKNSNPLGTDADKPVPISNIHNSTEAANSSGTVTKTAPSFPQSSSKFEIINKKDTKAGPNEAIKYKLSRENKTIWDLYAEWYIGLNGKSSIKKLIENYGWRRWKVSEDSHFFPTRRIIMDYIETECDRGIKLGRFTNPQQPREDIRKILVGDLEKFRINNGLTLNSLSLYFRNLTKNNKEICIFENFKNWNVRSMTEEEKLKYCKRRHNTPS
# Test: PBM E-score (8-mer binding enrichment) (E-score (-0.5 to 0.5)); higher = stronger / more preferred TF binding
# Settings: protein concentration: 100 nM; construct: GST-full length
# Outline: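 Bound GST-tagged yeast transcription factors, applied at about 100-200 nM to double-stranded universal all-10-mer Agilent arrays, were detected with fluorescent anti-GST. Scans were normalised with masliner. A modified Wilcoxon-Mann-Whitney statistic, the E-score, was assigned to each ungapped eight-base word pooled with its reverse complement by the Universal PBM Analysis Suite.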
row,Sequence,PBM E-score
1,AATACCAC,0.097
2,CGTACCGC,-0.162
3,TACTGGAA,0.446
4,ACTAGTCG,0.065
5,AGTCCAGA,-0.0665
6,AAATCGCA,-0.021
7,CATTCCTA,-0.0304
8,ACGCATCC,0.311
9,AACGAGGG,0.0827
10,ATATGCTA,0.115
11,CGCTTCCA,0.351
12,AAGCTTCT,0.184
13,GGGCTCGA,-0.0878
14,GGGGCACA,-0.0447
15,CCATTGGC,0.0633
16,ATGTCTAA,-0.0649
17,AGGTTGCA,0.125
18,GATTTCAC,-0.0263
19,GAGCCCCA,0.169
20,GCGCCCAA,0.18
21,CCACCCTA,0.0045
22,ATTCCGAA,0.147
23,AGTGGCTC,0.218
24,CTCTGGAA,0.256

row,Sequence,PBM E-score
1,CCGGCAAG,-0.101
2,CGGAATCC,0.417
3,CCAGATAC,0.294
4,CGAAGCCC,0.268
5,CGCGTTAA,-0.167
6,CTACAGGA,0.204
7,GGCATCCC,0.4
8,ATGGCTTC,0.3
9,GAGAGGAA,0.128
10,GCTTCTGA,0.0646
11,GCGGGCAA,-0.146
12,TGGCGCAA,-0.0289
13,AAGGCGGT,0.00689
14,CGACTGGC,-0.241
15,AAAATGGA,0.142
16,AAGAGAGC,-0.276
17,GTCAGAAA,0.0237
18,GCGTCTTA,0.239
19,CGGGAGAC,0.036
20,ACCAACCT,-0.0617
21,AGGCAACC,0.0186
22,AGTAGAAC,0.0351
23,ATGGAATC,0.29
24,TGACTCCA,0.0388

row,Sequence,PBM E-score
1,GAAGAAGC,0.318
2,CGGGCAGA,-0.0209
3,AAAAGCTA,-0.0743
4,AGCACGCT,-0.123
5,ACTGGAAG,0.463
6,ACGGCTGC,-0.014
7,ACTATAGA,0.0257
8,ATTGCCGA,-0.127
9,GCCACTTA,0.184
10,GCAGCAGC,0.307
11,GAGGATGA,-0.0555
12,TTCCAGAA,0.287
13,CTGCTACA,0.0929
14,CGGGTTAC,-0.0158
15,CCAGCCAA,-0.11
16,AGCAGCCC,0.2
17,AAAAGAAC,-0.0325
18,CGAGTCCC,0.168
19,TGATGCCA,-0.0459
20,TGATCCCA,0.065
21,AGAATCCA,0.249
22,AAAAGTAT,-0.0691
23,ACTCATAA,-0.0566
24,ATAGGATA,-0.0284

row,Sequence,PBM E-score
1,GTCGGTTA,-0.058
2,CTGGTTCA,-0.192
3,ATCCCATG,-0.0862
4,GAGGAATC,0.345
5,AGCTTCAA,0.0987
6,GGGACCCA,0.303
7,CCCATTTA,0.293
8,GCCACTCC,-0.045
9,ATCCCCAA,0.0543
10,AAGAAGAA,0.303
11,TGATACCA,0.107
12,AGCAGGAC,-0.0439
13,GCGCGCCC,0.0734
14,CCGAGTCA,-0.25
15,ACTAGCGG,-0.0781
16,AAGAAAGG,-0.125
17,CGTAGGGC,-0.108
18,AGCACCCC,0.131
19,ATAGAGGC,0.174
20,GAGGAAAC,-0.104
21,GAGTCCTA,0.0444
22,CTAATTTA,0.291
